Out of some 310,000 compounds screened, about 14,000 (4.5%) showed an effect of 50% or more. Effects have a minus sign here. The full list was thinned out, with strong results kept by preference.
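Also: peak tail current of the secondary pulse compared with the same well before compound.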

The experiment deals with human ether-à-go-go-related gene (hERG) potassium channel (human, UniProt Q12809). Briefly: primary screen, population patch clamp on CHO cells stably expressing hERG; higher = less effect of the substance.
Sequence of human ether-à-go-go-related gene (hERG) potassium channel (Q12809 whole entry, looked up): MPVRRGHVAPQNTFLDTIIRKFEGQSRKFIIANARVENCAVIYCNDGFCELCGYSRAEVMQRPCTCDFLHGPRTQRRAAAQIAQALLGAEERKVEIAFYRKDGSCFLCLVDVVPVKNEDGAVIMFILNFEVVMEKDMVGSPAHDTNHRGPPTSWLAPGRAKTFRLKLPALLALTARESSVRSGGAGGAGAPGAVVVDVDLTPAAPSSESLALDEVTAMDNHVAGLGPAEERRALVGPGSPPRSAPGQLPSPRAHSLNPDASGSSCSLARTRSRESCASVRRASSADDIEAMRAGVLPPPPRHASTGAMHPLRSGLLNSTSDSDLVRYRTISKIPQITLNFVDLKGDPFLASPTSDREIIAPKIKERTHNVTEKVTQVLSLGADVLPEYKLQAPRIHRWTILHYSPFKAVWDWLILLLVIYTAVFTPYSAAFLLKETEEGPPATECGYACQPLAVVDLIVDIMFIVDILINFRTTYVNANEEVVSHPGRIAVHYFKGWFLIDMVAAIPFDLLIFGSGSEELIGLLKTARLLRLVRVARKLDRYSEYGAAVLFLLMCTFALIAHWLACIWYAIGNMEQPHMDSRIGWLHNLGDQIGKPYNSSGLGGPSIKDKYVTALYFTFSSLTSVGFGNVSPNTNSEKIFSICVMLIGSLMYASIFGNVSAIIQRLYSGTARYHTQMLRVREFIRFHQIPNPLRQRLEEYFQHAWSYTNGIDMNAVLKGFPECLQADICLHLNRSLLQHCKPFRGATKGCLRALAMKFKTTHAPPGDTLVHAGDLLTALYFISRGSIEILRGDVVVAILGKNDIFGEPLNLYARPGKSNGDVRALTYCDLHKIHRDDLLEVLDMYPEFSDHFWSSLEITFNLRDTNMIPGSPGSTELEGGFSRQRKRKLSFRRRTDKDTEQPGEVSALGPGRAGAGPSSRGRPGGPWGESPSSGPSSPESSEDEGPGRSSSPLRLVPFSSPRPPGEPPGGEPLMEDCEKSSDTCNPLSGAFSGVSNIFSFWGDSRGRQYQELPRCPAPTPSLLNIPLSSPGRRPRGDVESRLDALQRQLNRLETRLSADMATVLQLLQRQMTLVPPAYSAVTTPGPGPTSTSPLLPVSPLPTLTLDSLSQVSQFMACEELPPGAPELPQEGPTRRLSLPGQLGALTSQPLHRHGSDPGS
As for `O=C(Nc1nc2c(F)cccc2s1)C1CC1`, the “hERG current change (%, negative = inhibition) at 10uM” value is listed as -8.38%.
`O=C(CSc1ccccc1F)Nc1ccc(N2CCOCC2)cc1`: the “hERG current change (%, negative = inhibition) at 10uM” value is reported as 3.82%.
For `COc1cccc2nc3cc(C)c(C)cc3nc12` the value was -7.73%; for `O=C(/C=C/c1ccccc1)NC(=S)N1C[C@H]2C[C@H](C1)c1cccc(=O)n1C2`, -15%; for `O=[N+]([O-])c1ccc(C(O)CN2CCOCC2)cc1` (stereo not shown), 18.5%.
For `COc1ccc(-c2cc(C(=O)O)nc3ccc4ccccc4c23)cc1OC` the value was 12.6%; for `COc1ccc(-c2ccc(Nc3ccc(S(=O)(=O)N4CCCC4)cc3)nn2)cc1OC`, 6.55%; for `Cc1ccc(Cn2nnc3c(=O)[nH]c(C4CCN(S(=O)(=O)c5ccccc5F)CC4)nc32)cc1`, -19%.
For `CC1CCN(S(=O)(=O)c2ccc(NC(=O)CCN3C(=O)C4CC=CCC4C3=O)cc2)CC1` (stereo not shown) the value was -25.3%.
As to `CSc1ccc(CN2CCC(N3CC(C)OC(C)C3)CC2)cc1.O=C(O)C(=O)O` (stereo not shown), the “hERG current change (%, negative = inhibition) at 10uM” value is -20.5%.
For `COc1ccccc1N(CC(=O)NC1CCCCC1)C(=O)CCC(=O)Nc1nccs1` the value was -2.17%; for `Cc1nc(NC(=O)CSc2nnc3ccccn23)c(Cl)cc1Cl`, -3.58%.
As for `O=C(Nc1cnn(Cc2ccccc2)c1)c1cc2nc(-c3ccco3)cc(C(F)(F)F)n2n1`, the figure is 7.2%.
As for `COc1ccc(C(=O)NCCc2c[nH]c3ccccc23)cc1S(=O)(=O)N1CCOCC1`, the figure is -9.63%; as for `CC(c1ccco1)N(C(=O)c1cccc(S(=O)(=O)N(C)C)c1)c1ccccn1` (stereo not shown), 16%; as for `CC(C)C(NC(=O)c1ccco1)C(=O)NCC(c1ccco1)N(C)C` (stereo not shown), 12.5%.
With `Cc1ccccc1OCCOCCN1CCCCCC1.O=C(O)C(=O)O`, the “hERG current change (%, negative = inhibition) at 10uM” value was -29.3%.
For `C=CCn1c(SCC(=O)Nc2ccc3c(c2)OCCO3)nnc1-c1ccco1` the value was -63.3%; for `COCCNC(=O)c1ccccc1-c1nc(-c2ccccc2Cl)no1`, -9.09%; for `CCCCCCn1c(SCC(=O)OC)nc2c1c(=O)[nH]c(=O)n2C`, -70.1%.
As for `O=C(Cc1cc(=O)[nH][nH]1)N/N=C/C=C/c1ccccc1`, the figure is 8.93%; as for `O=C(c1ccc(COc2ccc(Cl)cc2)o1)N1CCN(Cc2ccc3c(c2)OCO3)CC1`, -12.7%.
As to `COc1ccc(CNC(=O)CN(CCC(C)C)S(=O)(=O)c2ccc3c(c2)OCCO3)cc1`, the “hERG current change (%, negative = inhibition) at 10uM” value was found to be -7.73%.
As for `C#CCOCCOCCOCCNc1nc(N2CCN(C(=O)[C@H](CCCCN)n3cc(C(N)[C@H](C)CC)nn3)CC2)nc(N2CCN(C(=O)[C@H](CCC(=O)O)n3cc(C(N)[C@H](C)CC)nn3)CC2)n1.Cl` (stereo partly shown), the figure is 13.5%.
Take `Cc1cccc(OCCNc2cc(N3CCOCC3)ccc2[N+](=O)[O-])c1`: the “hERG current change (%, negative = inhibition) at 10uM” value was -12.8%.
For `CCN(CC)CCN1C(=O)Cn2c(C)c(C)c3cccc1c32.Cl` the value was -52.4%; for `CCCCN(CC)S(=O)(=O)c1ccc2c(c1)CCCN2C(C)=O`, -43.3%; for `COc1ccc(C)cc1NC(=O)C(C)N1CCOCC1.Cl` (stereo not shown), 9.06%.
For `O=C(C1=C[C@H](C2CC2)C[C@H](OCc2ccc(CO)cc2)O1)N1CCN(Cc2ccccc2)CC1`, the “hERG current change (%, negative = inhibition) at 10uM” value is -62.7%.
For `COC(=O)C1=C(N)Oc2cc(C)n(CC3CCCO3)c(=O)c2C1c1ccc(Cl)cc1` (stereo not shown) the value was -8.41%.
As for `Cc1[nH]c(-c2ccc(F)cc2)cc1C(=O)N1CCN(c2ccccc2F)CC1`, the figure is -70.3%; as for `Cc1ccc(/C=N/NC(=O)COc2ccccc2-c2ccccc2)cc1`, -3.49%.
As for `CCCCn1c2ccc(F)cc2c2nnc(SCCN3CCOCC3)nc21`, the figure is -55.4%; as for `CNC(=O)[C@@H]1C[C@H]1[C@@H](NC(=O)OCc1ccccc1)c1ccccc1`, -48.3%; as for `CC1=CC(C)(C)N(C(=O)CCl)c2ccccc21`, -39.7%.
As to `COc1cccc(NC(C)=[N+](C)CCNS(=O)(=O)c2ccc(Cl)cc2)c1.[I-]`, the “hERG current change (%, negative = inhibition) at 10uM” value was -64.4%.
As for `CCCc1cnc(NCCNCC(O)COc2ccc(Cl)c(Cl)c2)nc1` (stereo not shown), the figure is -71.2%.
As for `O=C(c1ccc(N2CCOCC2)c([N+](=O)[O-])c1)N1CCCC(C(F)(F)F)C1` (stereo not shown), the figure is 2.23%.
As for `O=C(c1ccccc1)N(Cc1cccs1)C1CCS(=O)(=O)C1` (stereo not shown), the figure is 12%; as for `CC(=O)N(CCc1cccc(C)c1)Cc1cc2ccc(C)cc2[nH]c1=O`, -19.7%.
On to `COCCSc1ccccc1C(=O)Nc1ccc2c(c1)OCCO2`, for which the “hERG current change (%, negative = inhibition) at 10uM” value is 5.7%.
As to `CC1=C(C(=O)OCCBr)C(c2cccc3ccccc23)NC(=O)N1` (stereo not shown), the “hERG current change (%, negative = inhibition) at 10uM” value was 17.5%.
Regarding `Cc1ccc(-n2cccn2)c(CN2CCCC(C(=O)c3ccc4c(c3)OCO4)C2)c1` (stereo not shown), the “hERG current change (%, negative = inhibition) at 10uM” value is listed as -77.2%.
For `O=C(NCc1ccc2c(c1)OCO2)C1Cc2ccccc2CN1C(=O)c1ccco1` (stereo not shown) the value was -59%; for `CCCn1c(-c2ccc[nH]c2=O)nc2ccccc21`, 15.6%; for `COc1ccccc1/C=C/C1=NC(=C\C=C/c2ccccc2)/C(=O)O1`, 3.98%.

Values taken from publication PMC4336329 (PLoS ONE, 2015).
